From PubChem
Hits are enriched below; roughly 2.5% of the tested compounds scored in any of these assays.
Cruzain Triton: cruzain (T. cruzi) inhibition with detergent | hit rate 0.43% among 200,000 | AID 1478 | purified cruzain, Z-FR-AMC fluorescence, 0.01% Triton | P25779 | Potency, µM, for inactives: max response, negative = inhibition, most hits filed as inhibitors;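 further: plate controls were neutral wells for no effect and buffer without enzyme for full effect; nearly all actives have a fitted effect of over 40% in size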
Target sequence (P25779 123-467 limits assumed): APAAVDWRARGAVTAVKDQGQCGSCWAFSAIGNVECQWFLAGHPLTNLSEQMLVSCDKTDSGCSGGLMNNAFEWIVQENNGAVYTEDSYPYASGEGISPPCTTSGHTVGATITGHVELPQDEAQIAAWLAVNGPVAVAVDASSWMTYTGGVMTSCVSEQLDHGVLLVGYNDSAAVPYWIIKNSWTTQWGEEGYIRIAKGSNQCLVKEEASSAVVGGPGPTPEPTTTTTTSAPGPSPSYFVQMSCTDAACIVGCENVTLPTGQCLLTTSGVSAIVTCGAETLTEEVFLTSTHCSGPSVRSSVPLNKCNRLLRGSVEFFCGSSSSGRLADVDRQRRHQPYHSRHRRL
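Read-out: AMC fluorescence (360 nm excitation, 450 nm emission), four reads over 2 min, first-to-third difference used. Conditions: cruzain 1.5 nM, Z-FR-AMC 2 uM, pH 5.5 acetate, 5 mM DTT, 0.01% Triton X-100.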
Cruzain noTriton: blocks cruzain activity in detergent-free assay; P25779; hit rate 2.3% among 200,000; purified cruzain, Z-FR-AMC fluorescence, no detergent; Potency, µM, inactives show max response, negative = inhibition, most hits filed as inhibitors;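 further: plate controls were enzyme without inhibitor for no effect and buffer without enzyme for full effect; nearly all actives have a fitted effect of over 40% in size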
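Detergent-free condition (0.00005% Triton X-100) in acetate buffer pH 5.5 with DTT. 1.5 nM enzyme and compound were pre-mixed 15 min, then 2 uM Z-FR-AMC substrate added; reaction progress from fluorescence change between first and third reads (60 s).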
Numbers without * were called inactive; ? = inconclusive. The call rests on the fitted dose curve; in most records, active means well fitted curve in the direction sought with a large enough effect; inconclusive means small, poorly fitted or top-dose-only effect, or another doubt; inactive means no such curve, though single readings can be large; an effect the other way counts as inactive or inconclusive. Potency means the concentration at half of the fitted maximal effect.

SMILES	Cruzain Triton	Cruzain noTriton
COC(=O)c1ccc(Cn2c(SCc3ccccc3F)nc3ccncc32)cc1	-9%	-5%
CC(=O)N1CCc2cc(S(=O)(=O)NC(CC(C)C)C(=O)NCCc3ccc(C)cc3)ccc21 (centres undefined)	-6%	5%
C1CCOC1	3%	5%
NC(=S)N/N=C/c1ccc(-c2cccc([N+](=O)[O-])c2)o1	2.8µM*	3.2µM*
Cc1n[nH]c(=S)n1/N=C/c1ccccc1OCc1ccc(Cl)cc1Cl	-1%	16µM*
Cc1ccc(C)c(NC(=O)c2nc(S(C)(=O)=O)ncc2N(Cc2ccc(C(C)(C)C)cc2)Cc2ccco2)c1	-3%	7.9µM*
O=C(Nc1ccc(N2CCCC2)cc1)C(c1ccccc1)c1ccccc1	-12%	7.9µM*
N#Cc1c(-c2ccccc2)nc2n(-c3ccccc3)nc(C(=O)Nc3ccccc3)n2c1=O	2%	10µM*
C=CCn1c(C)cc(C(=O)COC(=O)C2CC(=O)N(Cc3ccccc3)C2)c1C (centres undefined)	3%	22%
Cn1c(=O)c(C(=O)COC(=O)c2cc(C(F)(F)F)nc3ccccc23)c(N)n(Cc2ccccc2)c1=O	-4%	-12%
CC(=O)c1cc(-c2ccccc2)n(CCC(=O)NCCc2ccccc2)c1C	-3%	-1%
CC1CCN(S(=O)(=O)c2ccc3nc(NCc4ccccc4)ccc3c2)CC1	-5%	-1%
COc1ccccc1CCNC(=O)Cc1c(C)c2cc3c(C)coc3cc2oc1=O	-1%	9%
Cc1ccc2sc(NC(=O)CN3C(=O)CCC3=O)nc2c1C	-3%	1%
O=C(O)CCCC/C=C\C[C@@H](O)/C=C/C=C/C=C\[C@@H](O)CCCC(=O)O	13µM*	4µM*
CCC1CN(C(=O)Nc2cc(C)ccc2OC)c2cc(Cl)ccc2O1 (centres undefined)	-5%	9%
O=C(Cc1ccccc1)c1nc2ccccc2s1	-15%	-13%
Cn1cccc1/C=C1\C(=O)NC(=O)N(CCC2=CCCCC2)C1=O	-5%	20µM*
Cn1cc(S(=O)(=O)CC(=O)Nc2ccc3c(c2)OCCO3)c2ccccc21	8%	1%
CCOc1ccc(-c2cc3nc(C4CCN(C(=O)OC(C)(C)C)CC4)c(C(=O)Nc4ccc(C)cc4Cl)cn3n2)cc1	-9%	?
CN(C)c1ccc(CNC(=O)C2COc3ccccc3C2)cc1 (centres undefined)	-3%	1%
Cc1sc(NC(=O)CN2CCOCC2)nc1-c1ccc2c(c1)CCN2S(=O)(=O)c1ccccc1	-4%	?
COCCn1c(C)cc(C2=NNC(=Nc3ccc(OC)cc3)SC2)c1C	-1%	1%
Cc1ccc(-n2ncc3c(=O)n(CC(=O)Nc4cccc(Cl)c4)cnc32)cc1C	-7%	16µM*
COC(=O)c1cc(=O)n(Cc2ccc3c(c2)OCO3)c(=Nc2ccc(F)c(Cl)c2)s1	-2%	20µM*
SMILES	Cruzain Triton	Cruzain noTriton
COc1cc(Cl)c(C)cc1NC(=O)c1nn(C)c2c1CSc1ccccc1-2	-4%	-12%
COc1cccc(-c2nc(CS(=O)(=O)CC(=O)Nc3c(C)cc(C)cc3C)c(C)o2)c1	-1%	-21%
Cc1cc(NC(=O)CS(=O)(=O)c2cn(Cc3ccccc3Cl)c3ccccc23)no1	-4%	25µM*
Cc1noc(/C=C/c2cccs2)c1S(=O)(=O)N1CCC(C(=O)Nc2ccc(F)c(Cl)c2)CC1	-2%	?
COc1ccccc1Nc1ncc2c(n1)CCN(CC(C)C)C2	-2%	-9%
CC(=O)c1ccc2c(c1)Nc1ccccc1S2	1%	25µM*
CCCCCc1nn2cc(-c3ccccc3)nc2s1	-2%	6%
COC(=O)c1ccc2c(c1)c(I)c(-c1ccc(OC)cc1)n2C	3%	?
C[C@H]1[C@H](C)CC[C@]2(C(=O)O)CC[C@]3(C)C(=CC[C@H]4[C@]3(C)C[C@@H](O)C3[C@](C)(CO)[C@H](O)[C@@H](O)C[C@]34C)[C@H]12 (some centres undefined)	-3%	?
C/C(=N\NC(=O)c1ccc(Cl)c(Cl)c1)c1ccc(Br)s1	2%	25µM*
Cc1ccc(NC(=O)c2ccc(CNS(=O)(=O)c3cccc(C(F)(F)F)c3)cc2)cc1	-13%	25µM*
CCc1c(C)sc2c1CCN(C(=O)Nc1ccc(F)c(Cl)c1)C2c1ccc(F)cc1 (centres undefined)	-1%	10µM*
Cc1cc(-c2nc3ncccc3o2)ccc1N	28µM*	?
Cc1ccc(NC(=O)CSCn2nnc3c(=O)[nH]c(Cc4ccc(F)cc4)nc32)c(C)c1	1%	-26%
C/C(CCc1ccc2c(c1)OCO2)=N\N=C(/N)SC1CC(=O)N(c2ccccc2F)C1=O (centres undefined)	-29%	16µM*
COc1ccccc1C(=O)NC1(C(F)(F)F)C(=O)Nc2c1c(=O)[nH]c(=O)n2-c1ccccc1 (centres undefined)	-2%	1%
COc1cc2[nH]c(=O)n(CCCC(=O)N3CCN(c4cccc(C(F)(F)F)c4)CC3)c(=O)c2cc1OC	0%	-4%
O=C1OCCN1C(=O)[C@H]1[C@H](c2ccc([N+](=O)[O-])cc2)C(c2ccc(F)cc2)=NN1c1ccccc1	4%	?
Cc1ccccc1CNC(=O)c1ccc2nc(C(C)C)oc2c1	-4%	9%
O=C1OCCN1C(=O)[C@H]1[C@H](c2ccc(Cl)cc2)C(c2ccc(F)cc2)=NN1c1ccc(Br)cc1	-13%	11µM*
COC(=O)c1ccccc1NC(=O)c1ccc2c(c1)CCN2S(=O)(=O)c1ccc(Cl)cc1	1%	11%
CN(C)Cc1ccccc1-c1cncnc1NC1CC1	-1%	7%
O=C(CN1CCCN(Cc2ccccc2Cl)S1(=O)=O)NCc1ccccc1	-3%	5%
Cc1cccc(C(=O)N2CCc3cc(CNC(=O)c4cc5ccccc5[nH]4)ccc32)c1	-1%	32µM*
CCCCOc1ccc(N2C(=O)CC(N(CCc3ccccc3)C(=O)/C=C/C(=O)O)C2=O)cc1 (centres undefined)	0%	?
SMILES	Cruzain Triton	Cruzain noTriton
CCOc1ccc(-c2cc(C(=O)Oc3ccc(C#N)cc3)no2)cc1	-2%	2%
CN(C)S(=O)(=O)c1ccc(C(=O)NCCSc2c(-c3ccc(Br)cc3)[nH]c3ccccc23)cc1	1%	25µM*
COC(=O)c1ccccc1NC(=O)Cn1c(=O)nc(-c2ccccc2)c2cc(Cl)ccc21	-1%	-8%
COc1ccc(NS(=O)(=O)c2ccc(N3CCCCS3(=O)=O)cc2)cc1Cl	-6%	-1%
COc1ccccc1CNC(=O)CCC1N=C2c3ccccc3N=C(SCC(=O)Nc3ccc(N(C)C)cc3)N2C1=O (centres undefined)	-1%	-13%
CC(C)(C)C1CCc2oc3ccc(NS(=O)(=O)c4ccc(C(=O)O)cc4)cc3c2C1 (centres undefined)	-24%	?
CCCn1c(=N)c(C(=O)NCc2cccnc2)cc2c(=O)n3ccccc3nc21	-9%	-11%
O=C(COC(=O)c1c2c(nc3ccccc13)/C(=C\c1cccs1)CCC2)Nc1ccccc1	0%	10µM*
CCOC(=O)c1scc(-c2ccc(C)cc2)c1S(=O)(=O)N1CCN(c2ccccc2)CC1	-2%	15%
O=[N+]([O-])c1cc(-c2nc(-c3ccccc3)no2)ccc1N1CCOCC1	-2%	20%
N#Cc1c(-c2cccs2)cc(-c2cccnc2)nc1N	-11%	-11%
Cc1cccc(CCNC(=O)c2cc3c(s2)-c2c(C)cccc2OC3)c1	?	-27%
CC(C)COc1ccc(C(=O)Nc2onc3c2CCCC3)cc1	-1%	5%
